Shown is part of a subset that was picked to be rich in hits.
Pf Dd2 inh: blocks in vitro growth of P. falciparum Dd2 | P. falciparum Dd2 growth, SYBR Green, 72 h | Potency, µM (doses to about 28.9 µM), for the others: top-dose activity, negative = inhibition, most hits filed as inhibitors | 4.3% of 120,000 active; active means well fitted inhibition curve with a large enough effect;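 further: plate controls were DMSO vehicle for no effect and reference drug for full effect; nearly all actives have a fitted effect of over 65% in size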
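Readout: SYBR Green fluorescence, 485 nm excitation, 535 nm emission, after ~16 h lysis at 37C. Before that, Dd2-infected red cells (2.5% hematocrit) grew 72 h with compound, 29 uM top final concentration.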
* marks the source's active call; other numbers are inactive results; [ ] = another dose, or the depositor's remark. Potency means the concentration at half of the fitted maximal effect.

For COCCOc1cc(=O)n2c(c1C(=O)NC1CCC1)CCOCC2 the results were Pf Dd2 inh 13%.
Cc1cccc(NC(=O)C2c3ccccc3C(=O)N(CC(C)C)C23CCCC3)n1 (stereo not drawn) was read as Pf Dd2 inh 3.5µM*.
`O=C1NC(C(=O)NC2CCCCC2)Cn2cccc21` (stereo not drawn) gave Pf Dd2 inh 31%.
For O=C1NCCCCCCN(Cc2ccncc2)[C@@H]2CN(C(=O)c3cccnc3)CC[C@@H]12 the results were Pf Dd2 inh -16%.
For Cc1noc(-c2ccn3c(CNC(=O)c4ccccc4F)nnc3c2)n1 the results were Pf Dd2 inh inactive.
For O=C(c1ccc(F)cc1F)N1CCC2(CC1)OCC(C(=O)N1CCCC1)N2C(=O)c1ccco1 (stereo not drawn) the results were Pf Dd2 inh -3%.
`O=c1[nH]c(C2CCN([S+](=O)([O-])c3cccc(C(F)(F)F)c3)CC2)nn1-c1ccc(Cl)cc1` gave Pf Dd2 inh inactive.
Screening CO[C@@H]1COCC[C@H]1NC(=O)c1ccc(CSc2ccccn2)cc1 returned Pf Dd2 inh -10%.
`CN(C)C(=O)c1cc(-c2ccc(S(C)(=O)=O)cc2)c2cnn(C)c2n1` gave Pf Dd2 inh 8%.
Screening O=C(CCC1CCCN(Cc2cccnc2)C1)Nc1ccccc1F (stereo not drawn) returned Pf Dd2 inh -22%.
`Cc1cc(C(=O)Nc2ccc([C@H]3OCC(=O)N(CC(=O)N(C)C)[C@@H]3CO)cc2)n(C)n1` gave Pf Dd2 inh inactive.
Cc1noc(-c2cn(C3CCN(C(=O)Cc4ccsc4)C3)nn2)n1 (stereo not drawn) was read as Pf Dd2 inh inactive.
`Cc1noc(C)c1S(=O)(=O)N1CCCN(Cc2ccncc2)C(c2ccccc2)CC(=O)NCC1` (stereo not drawn) gave Pf Dd2 inh 1.1µM*.
For CCOc1cc(=O)n2c(c1C(=O)Nc1cc(Cl)c(OC)cc1OC)CCCC2 the results were Pf Dd2 inh -24%.
Screening CN(C)[C@@H]1[C@@H](NC(=O)C2(S(=O)(=O)c3ccccc3)CC2)[C@H]2CCO[C@H]21 returned Pf Dd2 inh -15%.
`CN1CC(=O)N(C2CCCNCC2)Cc2c1ncnc2N1CCSCC1` (stereo not drawn) gave Pf Dd2 inh 3%.
COc1ccc(Cn2nc(C3CC3)nc2-c2c(F)cccc2Cl)cc1 was read as Pf Dd2 inh -21%.
Cc1cc(Nc2cccc(Cl)c2)nc2ccc(NC(=O)c3cncc(Br)c3)cc12 was read as Pf Dd2 inh 2.8µM*.
`CCC1CN(C(=O)N2CCC(C(=O)NCCc3ccc(OC)cc3OC)CC2)c2cc(C)ccc2O1` (stereo not drawn) gave Pf Dd2 inh 5.6µM*.
Cn1ccc2c(C(=O)NCCc3cnc[nH]3)nc(-c3cccc(CO)c3)cc21 was read as Pf Dd2 inh inactive.
CC(C)C(=O)N[C@@H]1C[C@H](COc2ccc(S(C)(=O)=O)cc2)[C@@H](O)[C@H]1O was read as Pf Dd2 inh 10%[44.1 µM].
For COc1ccccc1-c1noc(-c2nc(-c3ccncc3)no2)n1 the results were Pf Dd2 inh -8%.
CN(C)c1nc(-c2ccncc2)nc2c1CCN(C(=O)c1cc(=O)[nH]c(=O)[nH]1)C2 was read as Pf Dd2 inh -10%.
`NCCCC(=O)N1CCC2(CC1)CN(C(=O)Cc1ccc(Cl)cc1)CCO2` gave Pf Dd2 inh 8%.
`CC(=O)NC[C@H]1C[C@@H]2CCN1C[C@@H]2c1cc(-c2cccs2)nn1C` gave Pf Dd2 inh -21%[44.1 µM].
Screening COc1cccc(NC(=O)c2sc3nc(C)c(C(=O)Nc4ccc(C)cc4C)c(-c4sccc4C)c3c2N)c1 returned Pf Dd2 inh 2.2µM*.
CN(C)c1ccc(-c2nnnn2[C@H]2CO[C@H]3[C@@H]2OC[C@@H]3NS(=O)(=O)c2ccc3ccccc3c2)cc1 was read as Pf Dd2 inh -28%.
COc1cccc(NC(=O)Cn2nc3n(c2=O)CCCCC3)c1 was read as Pf Dd2 inh 38%.
For COCCCNC(=O)CCCN1C(=O)COc2ccc(C(=O)COc3cc(C)ccc3C)cc21 the results were Pf Dd2 inh -9%.
`Cc1ccccc1-c1noc(-c2ccc(NCC3CCCO3)c([N+](=O)[O-])c2)n1` (stereo not drawn) gave Pf Dd2 inh 8%.
For CN(CC1CCOC1)S(=O)(=O)c1ccc(F)c(F)c1 (stereo not drawn) the results were Pf Dd2 inh inactive[5.79 µM].
Screening OC(c1ccc2c(c1)CCO2)c1nc(Nc2cccc(C(F)(F)F)c2)n[nH]1 (stereo not drawn) returned Pf Dd2 inh inactive.
Screening c1cncc(CN2CC[C@H](c3nc4ccccc4[nH]3)C2)c1 returned Pf Dd2 inh -21%[44.1 µM].
Screening COc1ccc(CNC[C@H]2O[C@H](Cc3cc(COc4ccccc4)on3)CC[C@@H]2O)cc1 returned Pf Dd2 inh 4µM*.
Cc1cc(NC(=O)c2cc(Cl)ccc2Cl)ccc1-c1cc2ccccc2oc1=O was read as Pf Dd2 inh 11µM*.
`Cc1ccccc1OCc1ccc(-c2nc(C#N)c(NCc3cccnc3)o2)o1` gave Pf Dd2 inh -24%.
For Cc1nn(C)cc1CN(C)C(=O)Cn1nc2n(c1=O)CCC(N)CC2 (stereo not drawn) the results were Pf Dd2 inh inactive.
CCN(CC)S(=O)(=O)c1ccc(NC(=O)c2cc3ccc4cccnc4c3[nH]2)cc1 was read as Pf Dd2 inh 11µM*.
For COc1ccc(CN2C(=O)COC[C@H]2C(=O)NCCc2c[nH]c3ccccc23)c(OC)c1 the results were Pf Dd2 inh inactive.
`COc1cccc(-c2ccc(NC(=O)C3CCCN3C(=O)Cn3cccn3)cc2)c1` (stereo not drawn) gave Pf Dd2 inh -10%.
Screening CN1c2cc(C(=O)N3CCN(c4ccccc4Cl)CC3)ccc2C(=O)N2CCCCC21 (stereo not drawn) returned Pf Dd2 inh 6.3µM*.
CN1CCC(CNc2ncc(C(C)(C)C(=O)O)c(N3CCOCC3)n2)CC1 was read as Pf Dd2 inh 15%.
Screening O=C(COc1ccccc1)Nc1ccc2ncnc(N3CCCCC3)c2c1 returned Pf Dd2 inh inactive.
For CC1(c2ccccc2)N(Cc2ccccc2C#N)C(=O)OC12CCN(C(=O)c1ccc(F)cc1)CC2 (stereo not drawn) the results were Pf Dd2 inh inactive.
CN(C)c1ccc(NC(=O)Cn2cc(S(=O)(=O)Cc3ccccc3Cl)c3ccccc32)cc1 was read as Pf Dd2 inh 7.9µM*.
CCCN1CCCCC12Cc1ccccc1CN(C(=O)CCCC(=O)O)C2 (stereo not drawn) was read as Pf Dd2 inh 5%.
For COc1ccc(NC(=O)N[C@H]2C[C@@H](C(=O)N[C@H](Cc3c[nH]c4ccccc34)C(N)=O)N(C(=O)c3cccn3C)C2)cc1 the results were Pf Dd2 inh -22%.
Screening CNC(=O)c1ccc2c(c1)OCCN(c1cccc(OC(F)(F)F)c1)C2 returned Pf Dd2 inh 11µM*.
CNC(=O)[C@@H]1C[C@H](n2cc(CNC(=O)Nc3cccc(Cl)c3)nn2)CN1 was read as Pf Dd2 inh 0%.
For CN1c2cc(C(=O)NCc3ccc(Cl)cc3)ccc2C(=O)N2CCCCC21 (stereo not drawn) the results were Pf Dd2 inh inactive.
For Cc1ccncc1C(=O)N1CCn2c(nnc2[C@@H]2C[C@@H](O)CN2Cc2ccccc2)C1 the results were Pf Dd2 inh 40%.
For CCc1ccccc1Nc1sc(C(=O)c2cccc(OC)c2)c(N)c1S(=O)(=O)c1ccccc1 the results were Pf Dd2 inh 11µM*.

Screening results (PubChem BioAssay)
